Our source for the growth values is PubChem BioAssay (NCI).

Compounds without any hit were thinned out: in the full panel of roughly 83,000, 20% have a hit.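 For each line, cells grew in 96-well plates with the test compound present at a single concentration for 48 hours.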 Values without a mark were called inactive. Activity calls are given as the source filed them. Rule for the calls: active = growth percent below 10; inactive = the rest.

Assay in all cases: NCI-60 one-dose screen, 48 h (100 = growth as untreated, 0 = no growth, -100 = all killed)
Holding throughout (details): 10 µM unless noted

Experiment [1] has as its system SK-MEL-2 melanoma.
Experiment [2] relates to EKVX NSCLC.
The test system of experiment [3] is SN12C renal.
The subject of experiment [4] is UO-31 renal.
Experiment [5] has as its system TK-10 renal.
For experiment [6], the system named is ACHN renal.
Experiment [7] concerns CAKI-1 renal.
For experiment [8], the system named is A498 renal.
Experiment [9] has as its system CCRF-CEM leukemia.
Experiment [10] relates to MOLT-4 leukemia.

On to `Clc1cc(Cl)cc(-c2cnc3nonc3n2)c1`, for which the growth was 98.5% in experiment [1]; 102% in [2]; 99.4% in experiment [3]; 62.3% in experiment [4]; 79.9% in experiment [5]; 72.6% in experiment [6]. The growth in experiment [7] was 93.5%; in experiment [8], 100%; in experiment [9], 50.5%; in experiment [10] it was 92.9%.
In the case of `CCN1C(=O)C(C)C=C(C)C=C1C` (configuration not stated), the growth was 102% in [1]; 114% in experiment [2]; 112% in [3]; 86.8% in experiment [4]; 105% in experiment [5]; 102% in [6]. In addition, the growth in [7] was 107%; in experiment [8] it was 112%; in experiment [9] it was 102%; in experiment [10], 92.4%.
On to `COc1cccc(-c2nc3sccn3c2-c2ccnc(NCCN3CCCNS3(=O)=O)n2)c1`, for which the growth in experiment [1] was 86.3%; in experiment [2] it was 110%; in experiment [3], 60.8%; in experiment [4], 70.7%; in experiment [5] it was 115%; in [6], 48.4%. The growth is 44.6% in experiment [7], 108% in experiment [8], 68.1% in [9] and 87.5% in experiment [10].
For the compound `COc1ccccc1/C=N\Nc1ccc([N+](=O)[O-])cn1`, the growth in experiment [1] was 102%; in experiment [2], 92.8%; in [3], 109%; in experiment [4], 90.8%; in experiment [5], 111%; in experiment [6], 109%. The growth was 90.4% in experiment [7], 106% in experiment [8], 106% in [9] and 103% in [10].
Turning to `CCCCCCCOc1cccc(/C=C2\N=C3SCCCN3C2=O)c1`, the growth is 95.5% in [1]; 92.7% in experiment [2]; 94.1% in [3]; 78.7% in [4]; 96.2% in experiment [5]; 96.4% in [6]. Moreover, the growth in experiment [7] is 94.4%; in experiment [8] it was 94.6%; in experiment [9], 111%; in [10], 100%.
As to `CS(=O)(=O)c1ccc(C(=O)N/N=C/c2ccc3c(c2)OCO3)cc1`, the growth in experiment [1] was 89.1%; in experiment [2], 100%; in experiment [3], 99.2%; in [4] it was 96.3%; in experiment [5], 106%; in experiment [6], 105%. Besides, the growth in experiment [7] was 93%; in [8], 94.6%; in experiment [9], 87%; in [10] it was 70.8%.
On to `CCN1C(=O)N(CC)C2C1NC(=O)N2/N=C/C=C/c1ccccc1` (configuration not stated), for which the growth was 34.3% in experiment [1]; 53.8% in [2]; 61.3% in experiment [3]; 57.6% in experiment [4]; 69.3% in experiment [5]; 48.1% in [6]. In addition, the growth in experiment [7] is 47.2%; in experiment [8], 25.2%; in experiment [9], 19.1%; in experiment [10], 43.7%.
`O=C1N(Cc2ccccc2Cl)c2ccccc2C12NN=C(c1ccccc1)S2` (configuration not stated): the growth in [1] is 91.3%; in [2] it was 58.1%; in [3], 64.1%; in experiment [4] it was 54.2%; in experiment [5], 105%; in experiment [6] it was 59.4%. Besides, the growth in experiment [7] was 47.4%; in experiment [8] it was 52.8%; in experiment [9] it was 57.3%; in experiment [10], 53.6%.
Regarding `COc1cc(CN(CCC(O)N2CCCC2=O)Cc2ccc3c(c2)OCO3)cc(OC)c1OC` (configuration not stated), the growth in experiment [1] was 94.5%; in experiment [2], 107%; in [3], 105%; in experiment [4], 78.1%; in experiment [5] it was 112%; in experiment [6], 100%. The growth in [7] is 97.1%; in experiment [8], 118%; in [9], 98.3%; in experiment [10] it was 85.2%.
As for `C=C1C(=O)O[C@H]2[C@H]1CC/C(COC(=O)NCc1c[nH]c3ccc(OC)cc13)=C\CC[C@@]1(C)O[C@@H]21`, the growth in [1] is 35.9%; in [2], 33.9%; in [3] it was 10.9%; in experiment [4], -85% (active); in [5] it was -40.3% (active); in experiment [6], -10.7% (active). Further, the growth in [7] is -2.21% (active); in experiment [8] it was 94.1%; in [9], -7.78% (active); in [10], 2.7% (active).
As to `COc1ncnc2[nH]cc(CN3CCN(c4ccc(F)cc4)CC3)c12`, the growth in experiment [1] was 103%; in experiment [2], 97.9%; in experiment [3], 102%; in experiment [4], 94.3%; in [5], 90.1%; in experiment [6] it was 104%. Besides, the growth in [7] is 98.8%; in experiment [8], 80%; in experiment [9], 97.1%; in [10] it was 105%.
`CC(C)c1nc2ccccc2n1CC(=O)N/N=C/c1cccc(O)c1`: the growth in experiment [1] is 107%; in experiment [2], 105%; in [3], 94.1%; in experiment [4], 80.2%; in [5] it was 93.5%; in [6], 95.7%. Besides, the growth in [7] was 101%; in experiment [8], 88%; in experiment [9] it was 94.9%; in experiment [10], 91.9%.
As for `O=C(CCCN1CCC(O)(c2ccc(Br)cc2)CC1)c1ccc(F)cc1`, the growth in experiment [1] was 100%; in [2], 91%; in [3], 72.8%; in experiment [4], 45.6%; in experiment [5], 96.6%; in [6], 72.5%. The growth is 82.1% in experiment [7], 82.2% in experiment [8], 63.8% in [9] and 60.3% in experiment [10].
Turning to `CC(=O)Oc1c(Cl)c(Cl)c(Cl)c(Cl)c1Cl`, the growth is 90.1% in experiment [1]; 87.6% in [2]; 94.1% in [3]; 81.6% in experiment [4]; 101% in experiment [5]; 95.8% in experiment [6]. Also, the growth in [7] was 89.2%; in experiment [8] it was 86.1%; in experiment [9], 83.2%; in experiment [10] it was 85.6%.
With `CC(C)CC(=O)C(CCc1ccccn1)C(C)C` (configuration not stated), the growth in experiment [1] is 103%; in experiment [2], 99.4%; in experiment [3] it was 107%; in [4] it was 103%; in [5], 102%; in experiment [6] it was 101%. For the same compound, the growth in experiment [7] is 79%; in experiment [8] it was 91.8%; in experiment [9], 97.2%; in experiment [10], 108%.
Regarding `CC(=O)OC[C@H]1O[C@@H](n2c(=O)cc(N)[nH]c2=O)C(OC(C)=O)[C@@H]1OC(C)=O` (some centres not stated), the growth was 105% in [1]; 104% in experiment [2]; 103% in experiment [3]; 78.6% in [4]; 97.8% in experiment [5]; 101% in [6]. The growth in [7] was 88.8%; in experiment [8], 98.1%; in experiment [9], 111%; in [10], 108%.
As to `CCOC(=O)Cc1cc(Br)c(OCc2ccccc2)c(Br)c1`, the growth in experiment [1] was 94.8%; in experiment [2] it was 90.9%; in experiment [3], 88.9%; in experiment [4], 80.5%; in experiment [5], 96.8%; in experiment [6], 92%. Further, the growth in [7] was 77.2%; in experiment [8], 109%; in experiment [9], 95.4%; in [10], 77.2%.
Take `O/N=C/c1ccncc1`: the growth is 112% in experiment [1]; 100% in experiment [2]; 121% in experiment [3]; 102% in [4]; 100% in [5]; 109% in [6]. For the same compound, the growth in [7] was 84.3%; in experiment [8] it was 101%; in experiment [9], 95.5%; in [10], 111%.
Consider `COc1ccc2nc(-c3ccc(-c4noc(-c5ccc(Cl)cc5)n4)cc3)[nH]c2c1`, for which the growth in experiment [1] is 100%; in [2], 91.2%; in experiment [3] it was 77.7%; in experiment [4], 55.8%; in experiment [5], 120%; in [6], 77.9%. The growth in experiment [7] was 92.1%; in [8], 90.7%; in [9] it was 57%; in [10], 79%.
`ClCc1c(Cl)c(Cl)c(Cl)c(CCl)c1Cl`: the growth in experiment [1] is 87.7%; in experiment [2] it was 101%; in [3], 41.5%; in experiment [4], -21.7% (active); in [5], -73.9% (active); in experiment [6], 8.92% (active). Moreover, the growth was -76.4% (active) in [7], 89% in experiment [8], 3.24% (active) in experiment [9] and 13.3% in [10].
As to `c1cc2c(cc1-c1cnc3nonc3n1)OCO2`, the growth in [1] is 115%; in experiment [2], 93.4%; in [3] it was 103%; in experiment [4] it was 87.9%; in experiment [5], 105%; in experiment [6] it was 73.3%. The growth in [7] was 84.4%; in experiment [8] it was 86.9%; in experiment [9], 46%; in [10], 80.3%.
Regarding `CCC1N=C(N)N=C(N)N1c1ccc(Cl)cc1` (configuration not stated), the growth in [1] was 100%; in experiment [2], 68.4%; in experiment [3], 96.9%; in experiment [4] it was 89%; in [5] it was 97%; in [6], 108%. Further, the growth was 96.3% in experiment [7], 77.1% in experiment [8], 107% in experiment [9] and 79.6% in experiment [10].
Take `CC(=O)Cc1ccccn1`: the growth was 102% in experiment [1]; 97.7% in experiment [2]; 111% in experiment [3]; 88.5% in [4]; 109% in experiment [5]; 99.5% in [6]. The growth in [7] was 88%; in [8] it was 107%; in [9], 99.5%; in experiment [10], 102%.
In the case of `CC(C)CC1NC(=O)C(CC(C)C)N(CO)C1=O` (configuration not stated), the growth is 93.9% in experiment [1]; 115% in experiment [2]; 99.4% in experiment [3]; 84.5% in [4]; 97.9% in experiment [5]; 108% in experiment [6]. Further, the growth is 99.8% in [7], 95.9% in experiment [8], 84.7% in experiment [9] and 92.7% in [10].
With `CCOC(=O)c1cc(N)nc2ccccc12`, the growth is 99.9% in experiment [1]; 108% in experiment [2]; 109% in [3]; 103% in [4]; 106% in experiment [5]; 105% in experiment [6]. Moreover, the growth was 102% in experiment [7], 95% in experiment [8] and 100% in experiment [10].
`Nc1cc(C(=O)O)cc(C(=O)O)c1`: the growth was 89.6% in [1]; 105% in [2]; 96.3% in experiment [3]; 84.8% in experiment [4]; 101% in experiment [5]; 109% in experiment [6]. Besides, the growth was 104% in experiment [7], 98% in experiment [8] and 90.1% in experiment [10].
On to `CCCCCCCCCCCCCC1=NC(C)(C)CN1C(C)C`, for which the growth in experiment [1] was -66.3% (active); in [2], -2.5% (active); in [3], 9.87% (active); in [4], -65.1% (active); in [5], -73% (active); in experiment [6], -67.2% (active). The growth is -67% (active) in [7], 87.7% in [8], -44.1% (active) in experiment [9] and -58.5% (active) in [10].
On to `N/N=C(\C(=N\N)c1ccccc1)c1ccccc1`, for which the growth in experiment [1] was 98.7%; in [2], 94%; in experiment [3] it was 88.9%; in experiment [4], 73.6%; in experiment [5], 98.8%; in experiment [6], 104%. The growth in experiment [7] was 99.9%; in [8], 76.1%; in [10] it was 81.2%.
